From PubChem BioAssay (NCI) come the findings set out here.

Each structure is given as a SMILES string. Compounds without any hit were thinned out: in the full panel of roughly 83,000, 20% have a hit.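 Each cell line was grown in a 96-well plate and treated with one concentration of compound for 48 hours. Values below 10 were considered active.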 Unmarked numbers belong to inactive results. Active and inactive are the calls of the source.

Some test systems named below: NCI-H23 lung; NCI-H226 lung; NCI-H322M lung; HOP-62 NSCLC; NCI-H460 lung; NCI-H522 lung; A549/ATCC NSCLC; 786-0 renal; COLO 205 colon; DU-145 prostate; K-562 leukemia; MALME-3M melanoma; MDA-MB-231 breast; SF-268 CNS; SF-295 CNS; SF-539 CNS; UACC-257 melanoma; M14 melanoma; HCT-15 colon; RXF 393 renal.
Holding throughout (assay): NCI-60 one-dose screen, 48 h (100 = growth as untreated, 0 = no growth, -100 = all killed)
Holding throughout (conditions): 10 µM

In the case of `O=C(CC(C(=O)c1ccccc1)N1CCOCC1)c1ccccc1` (stereo not drawn), the growth in the test with NCI-H23 lung is 97.4%; in the test on NCI-H226 lung, 90.3%; in the test on NCI-H322M lung it was 109%; in the test on HOP-62 NSCLC, 106%; in the test on NCI-H460 lung it was 102%; in the test with NCI-H522 lung, 74.7%. The growth is 91.9% with A549/ATCC NSCLC; 98.8% in the test with 786-0 renal; 58.5% with COLO 205 colon; 101% in the test on DU-145 prostate; 40.5% with K-562 leukemia; 101% with MALME-3M melanoma. The growth in the test on MDA-MB-231 breast was 92.7%; with SF-268 CNS, 97.6%; in the test on SF-295 CNS it was 92.9%; in the test with SF-539 CNS, 96.7%; with UACC-257 melanoma, 93.8%; in the test with M14 melanoma it was 101%. Moreover, the growth in the test with HCT-15 colon is 85%.
For `CN(C)CC(O)c1ccc2cc(Br)c3ccccc3c2c1` (stereo not drawn), the growth in the test on NCI-H23 lung was 80.1%; in the test with NCI-H226 lung, 78.7%; in the test with NCI-H322M lung, 72.7%; in the test with HOP-62 NSCLC, 62.1%; in the test with NCI-H460 lung it was 37%; with NCI-H522 lung, 65.6%. Further, the growth with A549/ATCC NSCLC was 57.1%; with 786-0 renal, 54%; in the test with COLO 205 colon, -67.8% (active); with DU-145 prostate it was 70.7%; with K-562 leukemia it was 24.7%; in the test with MALME-3M melanoma, 97.1%. The growth was 16.8% with MDA-MB-231 breast; 58.5% with SF-268 CNS; 75.6% in the test on SF-295 CNS; 65.9% in the test with SF-539 CNS; 99.2% in the test with UACC-257 melanoma; 47.2% in the test on M14 melanoma. The growth with HCT-15 colon is 53.7%.
With `CCN(CC)CCC(CNc1c(C)cnc2cc(Cl)ccc12)c1ccc(Cl)c(Cl)c1` (stereo not drawn), the growth in the test with NCI-H23 lung is 63.7%; with NCI-H226 lung it was 85.9%; in the test on NCI-H322M lung, 51.8%; in the test on HOP-62 NSCLC, 68.8%; with NCI-H460 lung, 63.8%; in the test on NCI-H522 lung it was 49.2%. The growth with A549/ATCC NSCLC is 64.1%; in the test with 786-0 renal, 60.2%; in the test on COLO 205 colon it was -56.5% (active); in the test with DU-145 prostate it was 73.8%; with K-562 leukemia it was 1.52% (active); in the test with MALME-3M melanoma it was -52% (active). For the same compound, the growth with MDA-MB-231 breast is 25.5%; with SF-268 CNS, 71.8%; with SF-295 CNS it was 65.4%; with SF-539 CNS, 20.9%; in the test on UACC-257 melanoma, -49.6% (active); in the test on M14 melanoma, -64.5% (active). Further, the growth with HCT-15 colon was 32.3%.
Turning to `COc1cc(/C=C2\Oc3cc(OCC(=O)c4ccccc4)ccc3C2=O)cc(OC)c1OC`, the growth in the test on NCI-H23 lung is 105%; in the test on NCI-H226 lung it was 104%; with NCI-H322M lung, 126%; in the test with HOP-62 NSCLC, 2.36% (active); in the test with NCI-H460 lung, 93%; in the test with NCI-H522 lung, 105%. The growth is 118% in the test on A549/ATCC NSCLC; -45.9% (active) in the test with 786-0 renal; 146% with COLO 205 colon; 94.9% in the test with DU-145 prostate; 105% with K-562 leukemia; 114% in the test on MALME-3M melanoma. Also, the growth is 95.6% in the test on MDA-MB-231 breast; 105% in the test on SF-268 CNS; 91.5% in the test with SF-295 CNS; 121% in the test on SF-539 CNS; 132% in the test with UACC-257 melanoma; 125% in the test on M14 melanoma. The growth with HCT-15 colon is 103%.
Regarding `COC(=O)C(=C\c1ccc2c(c1)OCO2)/C(=C/c1ccc2c(c1)OCO2)C(=O)OC`, the growth in the test with NCI-H23 lung was 92.4%; with NCI-H226 lung it was 97.8%; with NCI-H322M lung, 96.9%; with HOP-62 NSCLC it was 102%; in the test with NCI-H460 lung, 112%; in the test on NCI-H522 lung it was 86%. Besides, the growth in the test with A549/ATCC NSCLC was 101%; in the test on 786-0 renal, 98.1%; in the test with COLO 205 colon it was 102%; in the test on DU-145 prostate it was 103%; in the test with K-562 leukemia, 108%; in the test with MALME-3M melanoma it was 101%. Besides, the growth with MDA-MB-231 breast was 107%; in the test with SF-268 CNS, 96%; with SF-295 CNS, 95.3%; with SF-539 CNS it was 96.1%; in the test with UACC-257 melanoma it was 108%; in the test on M14 melanoma, 99.4%. Besides, the growth in the test on HCT-15 colon is 97.8%.
Consider `O=C(Cc1csc2nc(-c3ccc(Cl)cc3)cn12)N/N=C/c1ccccc1O`, for which the growth in the test on NCI-H23 lung was 59.5%; in the test on NCI-H226 lung, 56.2%; with NCI-H322M lung, 51.4%; in the test on HOP-62 NSCLC, 40.3%; with NCI-H460 lung, 18.5%; in the test with NCI-H522 lung it was 49.2%. For the same compound, the growth in the test with A549/ATCC NSCLC is 36.9%; in the test with 786-0 renal, 32.9%; in the test on COLO 205 colon, 16.5%; in the test with DU-145 prostate, -8.65% (active); in the test on K-562 leukemia, 41%; with MALME-3M melanoma, 74.5%. In addition, the growth in the test with MDA-MB-231 breast is 35.5%; in the test with SF-268 CNS it was 37.9%; with SF-295 CNS it was 37.6%; with SF-539 CNS, 67.3%; in the test on UACC-257 melanoma, 46.5%; in the test on M14 melanoma it was 47.1%. Moreover, the growth in the test with HCT-15 colon was 17.2%.
In the case of `CCc1ccc2c(c1)N(CCO)C1=C(C(=O)OC1)C2c1cc(OC)c(OC)c(OC)c1` (stereo not drawn), the growth with NCI-H23 lung was 19.5%; with NCI-H226 lung it was 3.03% (active); in the test on NCI-H322M lung, 13.7%; with HOP-62 NSCLC it was 28.8%; in the test on NCI-H460 lung it was 2.43% (active); in the test with NCI-H522 lung, -40.4% (active). Besides, the growth in the test with A549/ATCC NSCLC was 16.3%; in the test with 786-0 renal, 20.2%; with COLO 205 colon, -69.3% (active); with DU-145 prostate, -28.3% (active); in the test with K-562 leukemia it was 10.5%; in the test on MDA-MB-231 breast, -28% (active). Moreover, the growth in the test on RXF 393 renal was 53.4%; with SF-268 CNS, 21.7%; in the test on SF-295 CNS, -28.4% (active); with SF-539 CNS it was -9.69% (active); with UACC-257 melanoma it was 50.5%; in the test on M14 melanoma, 10.2%. The growth in the test with HCT-15 colon is 6.93% (active).
`O=C(NC(Cc1ccc(O)cc1)C(=O)N=Nc1c(O)[nH]c2ccccc12)c1ccccc1` (stereo not drawn): the growth in the test on NCI-H23 lung is 95%; with NCI-H226 lung it was 100%; in the test on NCI-H322M lung, 102%; in the test on HOP-62 NSCLC, 93.3%; in the test on NCI-H460 lung, 107%; in the test with NCI-H522 lung it was 97.1%. Besides, the growth with A549/ATCC NSCLC is 99.5%; in the test on 786-0 renal it was 98.9%; in the test with COLO 205 colon, 109%; in the test with DU-145 prostate it was 108%; in the test on K-562 leukemia, 107%; in the test with MDA-MB-231 breast, 110%. For the same compound, the growth was 108% with RXF 393 renal; 97.8% in the test on SF-268 CNS; 97.4% in the test with SF-295 CNS; 98.3% in the test with SF-539 CNS; 97.5% in the test on UACC-257 melanoma; 94% in the test on M14 melanoma. In the test with HCT-15 colon, the growth was 103%.
As to `NC1(C(=O)O)CSSC1`, the growth is 49.8% with NCI-H23 lung; 60.5% with NCI-H226 lung; 109% in the test with NCI-H322M lung; 35.9% in the test with HOP-62 NSCLC; 13.3% in the test on NCI-H460 lung; 121% in the test with NCI-H522 lung. Further, the growth in the test on A549/ATCC NSCLC was 22.1%; in the test with 786-0 renal, 107%; in the test with COLO 205 colon, 102%; in the test on DU-145 prostate it was 78.8%; in the test with K-562 leukemia it was 43.3%; in the test on MDA-MB-231 breast it was 124%. The growth was 74% with RXF 393 renal; 101% in the test with SF-268 CNS; 33.6% with SF-295 CNS; 97% in the test with SF-539 CNS; 48.5% in the test with UACC-257 melanoma; 9.39% (active) in the test with M14 melanoma. For the same compound, the growth with HCT-15 colon is 66.3%.
As to `ClCCOCCn1cnc2c(Cl)nc(Cl)nc21`, the growth was 55.1% with NCI-H23 lung; 74.8% in the test with NCI-H226 lung; 89.9% in the test with NCI-H322M lung; 88.6% with HOP-62 NSCLC; 28.5% with NCI-H460 lung; 60.1% with NCI-H522 lung. Further, the growth is 60.7% with A549/ATCC NSCLC; 87.6% with 786-0 renal; 88.1% in the test on COLO 205 colon; -5.51% (active) with DU-145 prostate; 28.2% in the test on K-562 leukemia; 112% in the test on MALME-3M melanoma. The growth is 58.2% in the test on MDA-MB-231 breast; 45.3% with SF-268 CNS; 70.2% in the test on SF-295 CNS; 96.8% with SF-539 CNS; 59.9% in the test on UACC-257 melanoma; 18.4% in the test with HCT-15 colon.
With `COc1ccc(NC(=O)Cc2nc3nc4sc(C)c(C)c4c(=O)n3[nH]2)cc1`, the growth in the test with NCI-H23 lung is 101%; in the test with NCI-H226 lung, 86.7%; with NCI-H322M lung it was 94.5%; with HOP-62 NSCLC it was 107%; in the test on NCI-H460 lung, 110%; in the test on NCI-H522 lung, 90.3%. Moreover, the growth in the test on A549/ATCC NSCLC is 91.2%; with 786-0 renal, 104%; in the test on COLO 205 colon, 118%; in the test on DU-145 prostate it was 110%; with K-562 leukemia, 109%; in the test with MALME-3M melanoma, 89.2%. The growth is 108% with MDA-MB-231 breast; 109% with SF-268 CNS; 91.3% in the test with SF-295 CNS; 103% with SF-539 CNS; 101% with UACC-257 melanoma; 103% in the test on M14 melanoma. Further, in the test with HCT-15 colon, the growth is 99.7%.
